Source: PubChem BioAssay (The Scripps Research Institute Molecular Screening Center)
PAFAH2 inh: PAFAH2 (human) inhibition; Q99487; recombinant PAFAH2, FP-rhodamine activity probe, fluorescence polarization; inhibition, % at 3.39 µM; 340,000 compounds, 0.99% hits; AID 492956;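 active = inhibition above the mean over all tested compounds plus 3 SD, cut at about 30% in these data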;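 also: inhibitors block probe labeling of enzyme so polarization drops; 0% = enzyme with DMSO and 100% = wells lacking PAFAH2 protein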
TCR CD3 inh: blocks the human TCR-CD3 interaction. TAMRA-labeled TCR probe fluorescence, biochemical. inhibition, % at 9.4 µM. 360,000 compounds, 0.37% hits. AID 651800; in the data active = inhibition above about 19%;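 also: recombinant mutant TCR 2C K166C tagged with TAMRA read by polarization; 0% = receptor in buffer alone and 100% = receptor with positive control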
PAFAH1B3 FP inh: inhibitors of human PAFAH1B3; Q15102; recombinant PAFAH1B3, FP-rhodamine probe, fluorescence polarization; inhibition, % at 3.39 µM; 340,000 compounds, 0.28% hits; AID 492972;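 active = inhibition above the screen-wide average of all tested compounds plus 3 SD, cut at about 25% in these data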;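 also: 0% = enzyme with DMSO only and 100% = wells lacking PAFAH1B3 protein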
Target sequence (Q15102 whole entry, looked up): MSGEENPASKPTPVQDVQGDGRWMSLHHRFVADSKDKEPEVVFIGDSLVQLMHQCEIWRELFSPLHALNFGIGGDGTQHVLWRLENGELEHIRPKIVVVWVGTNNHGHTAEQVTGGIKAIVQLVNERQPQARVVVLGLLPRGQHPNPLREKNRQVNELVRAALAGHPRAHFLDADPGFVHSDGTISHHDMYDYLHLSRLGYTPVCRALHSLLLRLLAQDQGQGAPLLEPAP
pPAFAH FP inh: inhibitors of human plasma PAF acetylhydrolase (pPAFAH); Q13093; recombinant pPAFAH, FP-rhodamine probe fluorescence polarization; inhibition, % at 3.39 µM; 330,000 compounds, 1.5% hits; AID 463082;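 active = inhibition above the mean inhibition across the screen plus 3 SD, cut at about 25% in these data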;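 also: inhibitors block binding of the rhodamine activity-based probe so polarization drops; 0% = enzyme with DMSO and 100% = wells lacking pPAFAH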
PAFAH1B2 inh: PAFAH1B2 (human) inhibition; 340,000 compounds, 1.2% hits; recombinant PAFAH1B2, FP-rhodamine activity probe, fluorescence polarization; P68402; inhibition, % at 3.39 µM;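 active = inhibition above the mean of all tested compounds plus 3 SD, cut at about 24% in these data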;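 also: 0% = enzyme with DMSO and 100% = wells lacking PAFAH1B2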
Target sequence (P68402 whole entry, looked up): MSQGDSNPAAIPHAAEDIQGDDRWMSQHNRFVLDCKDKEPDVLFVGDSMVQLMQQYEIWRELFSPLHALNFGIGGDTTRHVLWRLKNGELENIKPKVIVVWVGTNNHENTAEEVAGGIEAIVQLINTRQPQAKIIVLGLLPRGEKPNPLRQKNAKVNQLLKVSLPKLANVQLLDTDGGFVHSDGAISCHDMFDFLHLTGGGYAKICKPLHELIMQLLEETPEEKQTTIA
PAFAH2 FP conf: confirmation of human PAFAH2 inhibitors | shares compounds with PAFAH2 inh | recombinant PAFAH2, FP-rhodamine activity probe, fluorescence polarization | inhibition, % at 3.39 µM | 2,300 compounds, 65% hits;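 active = mean inhibition over three repeats above a set limit taken from the earlier primary screen, cut at about 30% in these data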;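 also: inhibitor blocks binding of rhodamine activity probe so polarization falls; 0% = enzyme with DMSO and 100% = wells lacking PAFAH2 protein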
* marks the source's active call; other numbers are inactive results; · = no result given. Rows were chosen to be rich in hits. Some 2.7% of all compounds tested hit in one or more screens of this group.

SMILES	PAFAH2 inh	TCR CD3 inh	PAFAH1B3 FP inh	pPAFAH FP inh	PAFAH1B2 inh	PAFAH2 FP conf
O=C(Nc1ccccn1)c1cc2ccccc2cc1O	1	·	10	9	7	·
O=C(COC(=O)/C=C/c1ccc2c(c1)OCO2)NC1CC1	56*	-1	-5	5	5	41*
C=CCSC1=N/C(=C\c2cc(OC)c3c(c2)OCO3)C(=O)S1	42*	1	7	4	-1	43*
O=C(O)[C@H](Cc1ccccc1)NC(=O)C(c1ccccc1)(c1ccccc1)c1ccccc1	5	7	5	3	2	·
C/C(CC(=O)Nc1ccc2ccccc2c1)=N\NC(=O)c1cnccn1	2	2	9	-1	5	·
CCOc1ccc(C(=O)NCc2ccco2)cc1OCC	-3	-1	2	1	6	·
O=C(COc1cc(O)c2c(=O)cc(-c3ccccc3)oc2c1)c1ccccc1	-1	5	8	0	5	·
COc1ccc(-c2[nH]ncc2/C=N\NC(=O)c2cccs2)cc1OC	1	0	13	·	1	·
CSc1ccccc1OCc1cc(C(=O)NCc2csc(C(C)C)n2)no1	-2	12	10	5	-3	·
Cc1ccc(NC(=O)COC(=O)c2ccc(NC(=O)CC#N)cc2)cc1S(=O)(=O)N1CCOCC1	57*	10	-28	-9	-13	64*
CC(=O)OCC(=O)C1(O)CCC2C3CCC4C(OC(C)=O)C(=O)CCC4(C)C3C(=O)CC21C (stereo unspecified)	3	0	4	·	0	·
CC1(C)CC(=O)C=C(N=CC2=C(O)CC(C)(C)CC2=O)C1	33*	5	-4	2	2	7
CC(C)c1ccc(NC(=O)COC(=O)CC2CCCC2)cc1	54*	-3	8	18	4	27
CSc1nnc(-c2cccs2)n1-c1ccccc1	1	-2	2	-3	6	·
CN(C)c1ccc(CC(=O)N2CCCC(c3cc(C(=O)Nc4ccc(C(C)(C)C)cc4)no3)C2)cc1 (stereo unspecified)	·	0	·	·	·	·
CCC(C)C(NC(=O)C1CCC(=O)N1C(=O)OCc1ccccc1)C(=O)NC(Cc1ccccc1)C(N)=O (stereo unspecified)	78*	8	-1	2	7	64*
COc1cc(C(=O)OCC(=O)Nc2ccc(C(C)=O)cc2)ccc1OCC(=O)N1CCOCC1	61*	14	6	1	7	58*
O=C(CCS(=O)(=O)c1ccc(Br)cc1)N1CCN(c2ccc(F)cc2)CC1	39*	13	9	5	10	16
Cc1ccc(S(=O)(=O)Nc2cccc3ncccc23)cc1	-5	-7	7	2	-2	·
O=C(NCCc1ccccc1)c1ccccc1Cl	3	-6	9	-5	-5	·
Cc1noc(C)c1COc1ccc(C(=O)OCc2nnc(-c3ccc(Cl)cc3)o2)cc1	66*	-1	-3	3	1	69*
O=C1c2cccnc2C(Nc2ccc(Cl)cc2)N1Cc1cccs1 (stereo unspecified)	-4	-7	-1	2	2	·
CCN(CC(=O)Nc1c(F)cccc1F)C(=O)c1ccc2ccccc2n1	-5	-4	10	1	1	·
Cc1ccc(OCCSc2nc3ccccc3n2CCC(=O)O)c(C(C)C)c1	·	-7	·	·	·	·
Cc1noc(C)c1COc1ccc(C(=O)OCC(=O)Nc2cccc(S(=O)(=O)N3CCOCC3)c2)cc1	72*	-11	-1	8	1	65*
SMILES	PAFAH2 inh	TCR CD3 inh	PAFAH1B3 FP inh	pPAFAH FP inh	PAFAH1B2 inh	PAFAH2 FP conf
CCN(c1ccccc1)S(=O)(=O)c1ccc(Cl)c(NC(=O)COC(=O)C2CC2C)c1 (stereo unspecified)	79*	3	7	21	-2	76*
O=C(Nc1cccc(Cl)c1Cl)C1CCCC1	1	7	19	0	2	·
CCc1nc2ccccc2c(C(=O)OCCN2C(=O)c3ccccc3C2=O)c1C	3	-10	9	3	-3	·
Nc1ccc(C(=O)OCC(=O)NC(=O)c2ccccc2)cc1[N+](=O)[O-]	38*	7	5	6	-3	22
N#Cc1ccccc1NC(=O)COC(=O)c1c[nH]c2ccccc12	69*	-2	-5	·	-4	67*
Brc1cccc(-c2nc3c4ccccc4ccn3c2Cc2ccccc2)c1	·	-10	·	·	·	·
CC1CCCC(C)N1C(=O)COC(=O)c1ccco1 (stereo unspecified)	31*	-7	11	-3	6	4
COc1ccc(C(=O)OCC(=O)NC(C)(C)C)cc1[N+](=O)[O-]	39*	0	1	3	2	23
COc1ccc(C)cc1NC(=O)COC(=O)c1c(C)noc1C	46*	7	5	-1	-3	-1
O=C(COC(=O)/C=C/c1ccco1)NCCc1ccccc1	32*	-1	12	5	2	21
CCCCn1c(SCC(=O)c2ccccc2)nc2ccsc2c1=O	-8	5	4	0	-6	·
CNc1ncnc2c1ncn2[C@H]1CN(Cc2cccnc2)C[C@@H](CO)O1	·	10	·	·	·	·
C[C@H](O)[C@@H]1C(=O)N2CCc3c([nH]c4c(-c5ccccc5)cccc34)[C@@H]2C[C@@H]1N(C)C(=O)OCc1ccccc1	·	3	·	·	·	·
Cc1ccc([C@H]2C[C@H](O)[C@@H](n3cc(COC(=O)c4ccccc4)nn3)CN2Cc2cccs2)cc1	·	-1	·	·	·	·
CC(O)(c1ccccc1)C(C(c1ccccc1)N1CCOCC1)N1CCOCC1 (stereo unspecified)	1	5	6	·	1	·
CC(=O)c1c(C)[nH]c(C(=O)OCC(=O)Nc2ccc3c(c2)OCCO3)c1C	35*	6	5	0	4	20
CCCCc1nnn2c1C1c3cc(-c4cccnc4)ccc3CCN1C(=O)C2 (stereo unspecified)	·	-4	·	·	·	·
Nc1ncnc(Nc2ccccc2Oc2ccccc2)n1	8	3	7	·	4	·
CCS(=O)(=O)c1ccc(O)c(NC(=O)CC2(CC(=O)O)CCCC2)c1	37*	3	2	3	-1	27
O=C(COc1ccc(F)cc1)NNC(=O)Cn1ccc(C(F)(F)F)n1	11	1	14	5	3	·
COc1cc(/C=N/NC(=O)Cc2nnc(N)s2)cc(OC)c1OC	4	1	4	2	-5	·
CC1=C(C#N)C(=O)NC(=O)/C1=C\c1ccc(-c2ccc(C)cc2[N+](=O)[O-])o1	35*	-10	14	·	13	8
CNC(=O)c1ccc(CN(C)CC(=O)Nc2ccccc2C(=O)NC2CC2)cc1	-2	-1	8	-4	-3	·
